Test results as given in PubChem BioAssay AID1159580 (chemical genetic matrix, 2015).
The whole screen tested about 5,500 compounds, of which about 2,000 (36%) were called active. About 18% were inconclusive and are not listed. This is one part of the list. Unmarked numbers belong to inactive results. No stated cut-off is given here; in the data, active means normalized growth mostly below about 0.91 (no sharp cut-off); inconclusive means no clear call, values can overlap the other calls; inactive means mostly above about 0.92.

Assay: chemical genetic growth profiling, strain panel (AID 1159580);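 further: tested at 20 µM; growth read once vehicle control cultures reached saturation at 30 °C; 1 = growth at the plate median or of vehicle wells; lower values mean less growth of the strain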
Settings: growth OD

c1cc2c(cc1[C@H]1OC[C@H]3[C@@H]1CO[C@H]3c1ccc3c(c1)OCO3)OCO2
normalized growth (S. cerevisiae deletion strains, locus YJR075W, strain HOC1, active compounds read low): 0.914 | normalized growth (S. cerevisiae deletion strains, locus YKL009W, strain mrt4, active compounds read low): 0.922 | normalized growth (S. cerevisiae deletion strains, locus YKL068W, active compounds read low): 0.929 (active) | normalized growth (S. cerevisiae deletion strains, locus YKL085W, strain MDH1 (second series), active compounds read low): 0.915 (active) | normalized growth (S. cerevisiae deletion strains, locus YKL085W, strain MDH1, active compounds read low): 0.915 (active) | normalized growth (S. cerevisiae deletion strains, locus YKL160W, strain elf1, active compounds read low): 0.878 (active) | normalized growth (S. cerevisiae deletion strains, locus YKL190W, strain CNB1, active compounds read low): 0.947 | normalized growth (S. cerevisiae deletion strains, locus YKR001C, strain vps1, active compounds read low): 0.683 (active) | normalized growth (S. cerevisiae deletion strains, locus YKR026C, strain gcn3, active compounds read low): 0.916 (active) | normalized growth (S. cerevisiae deletion strains, locus YKR091W, strain srl3, active compounds read low): 0.899 (active) | normalized growth (S. cerevisiae deletion strains, locus YLL001W, strain dnm1, active compounds read low): 0.887 (active) | normalized growth (S. cerevisiae deletion strains, locus YLL026W, active compounds read low): 0.922 (active) | normalized growth (S. cerevisiae deletion strains, locus YLL041C, strain sdh2, active compounds read low): 0.926 (active) | normalized growth (S. cerevisiae deletion strains, locus YLR027C, strain aat2, active compounds read low): 0.931 | normalized growth (S. cerevisiae deletion strains, locus YLR039C, strain RIC1, active compounds read low): 0.398 (active) | normalized growth (S. cerevisiae deletion strains, locus YLR058C, strain SHM2, active compounds read low): 0.943 | normalized growth (S. cerevisiae deletion strains, locus YLR102C, strain apc9, active compounds read low): 0.923 (active) | normalized growth (S. cerevisiae deletion strains, locus YLR113W, strain HOG1, active compounds read low): 0.865 | normalized growth (S. cerevisiae deletion strains, locus YLR221C, strain rsa3, active compounds read low): 0.886 (active) | normalized growth (S. cerevisiae deletion strains, locus YLR258W, strain gsy2, active compounds read low): 0.914 (active) | normalized growth (S. cerevisiae deletion strains, locus YLR262C, strain YPT6 (second series), active compounds read low): 0.455 (active) | normalized growth (S. cerevisiae deletion strains, locus YLR262C, strain YPT6, active compounds read low): 0.415 (active) | normalized growth (S. cerevisiae deletion strains, locus YLR268W, strain sec22, active compounds read low): 0.833 (active) | normalized growth (S. cerevisiae deletion strains, locus YLR320W, strain mms22, active compounds read low): 0.732 (active) | normalized growth (S. cerevisiae deletion strains, locus YLR330W, strain CHS5, active compounds read low): 0.816 (active) | normalized growth (S. cerevisiae deletion strains, locus YLR342W, strain FKS1 (second series), active compounds read low): 0.77 (active) | normalized growth (S. cerevisiae deletion strains, locus YLR342W, strain FKS1, active compounds read low): 0.9 (active) | normalized growth (S. cerevisiae deletion strains, locus YLR357W, strain rsc2, active compounds read low): 0.951 | normalized growth (S. cerevisiae deletion strains, locus YLR370C, strain arc18, active compounds read low): 0.914 | normalized growth (S. cerevisiae deletion strains, locus YLR371W, strain rom2, active compounds read low): 0.912 | normalized growth (S. cerevisiae deletion strains, locus YLR384C, strain iki3, active compounds read low): 0.936 | normalized growth (S. cerevisiae deletion strains, locus YLR418C, strain cdc73, active compounds read low): 0.692 (active) | normalized growth (S. cerevisiae deletion strains, locus YML016C, strain PPZ1, active compounds read low): 0.947 | normalized growth (S. cerevisiae deletion strains, locus YML032C, strain rad52, active compounds read low): 0.902 (active) | normalized growth (S. cerevisiae deletion strains, locus YML120C, strain ndi1, active compounds read low): 0.897 (active) | normalized growth (S. cerevisiae deletion strains, locus YML124C, strain tub3, active compounds read low): 0.902 (active) | normalized growth (S. cerevisiae deletion strains, locus YMR058W, strain fet3, active compounds read low): 0.896 (active) | normalized growth (S. cerevisiae deletion strains, locus YMR078C, strain ctf18, active compounds read low): 0.892 (active) | normalized growth (S. cerevisiae deletion strains, locus YMR125W, strain sto1, active compounds read low): 0.826 (active) | normalized growth (S. cerevisiae deletion strains, locus YMR129W, active compounds read low): 0.925 | normalized growth (S. cerevisiae deletion strains, locus YMR205C, strain PFK2, active compounds read low): 0.774 (active) | normalized growth (S. cerevisiae deletion strains, locus YMR223W, strain ubp8, active compounds read low): 0.914 | normalized growth (S. cerevisiae deletion strains, locus YMR231W, strain pep5, active compounds read low): 0.934 | normalized growth (S. cerevisiae deletion strains, locus YMR307W, strain GAS1, active compounds read low): 0.9 | normalized growth (S. cerevisiae deletion strains, locus YNL067W, strain RPL9B, active compounds read low): 0.957 | normalized growth (S. cerevisiae deletion strains, locus YNL071W, strain lat1, active compounds read low): 0.614 (active) | normalized growth (S. cerevisiae deletion strains, locus YNL128W, strain TEP1, active compounds read low): 1.01 | normalized growth (S. cerevisiae deletion strains, locus YNL153C, strain GIM3, active compounds read low): 0.822 (active) | normalized growth (S. cerevisiae deletion strains, locus YNL183C, strain NPR1, active compounds read low): 0.925 | normalized growth (S. cerevisiae deletion strains, locus YNL209W, strain ssb2, active compounds read low): 0.958 | normalized growth (S. cerevisiae deletion strains, locus YNL233W, strain BNI4, active compounds read low): 0.882 | normalized growth (S. cerevisiae deletion strains, locus YNL248C, strain rpa49, active compounds read low): 0.948 | normalized growth (S. cerevisiae deletion strains, locus YNL250W, strain rad50, active compounds read low): 0.929 | normalized growth (S. cerevisiae deletion strains, locus YNL271C, strain bni1, active compounds read low): 0.932 | normalized growth (S. cerevisiae deletion strains, locus YNL298W, strain CLA4, active compounds read low): 0.922 | normalized growth (S. cerevisiae deletion strains, locus YNL307C, strain MCK1, active compounds read low): 0.797 (active) | normalized growth (S. cerevisiae deletion strains, locus YNL322C, strain KRE1 (second series), active compounds read low): 0.907 | normalized growth (S. cerevisiae deletion strains, locus YNL322C, strain KRE1, active compounds read low): 0.94 | normalized growth (S. cerevisiae deletion strains, locus YNR049C, strain mso1, active compounds read low): 0.917 (active) | normalized growth (S. cerevisiae deletion strains, locus YNR052C, strain pop2, active compounds read low): 0.899 (active) | normalized growth (S. cerevisiae deletion strains, locus YOL012C, strain htz1): 0.632 | normalized growth (S. cerevisiae deletion strains, locus YOL147C, strain pex11, active compounds read low): 0.914 (active) | normalized growth (S. cerevisiae deletion strains, locus YOR001W, strain rrp6, active compounds read low): 0.945 | normalized growth (S. cerevisiae deletion strains, locus YOR061W, strain CKA2, active compounds read low): 0.948 | normalized growth (S. cerevisiae deletion strains, locus YOR069W, strain VPS5, active compounds read low): 0.962 | normalized growth (S. cerevisiae deletion strains, locus YOR070C, strain gyp1, active compounds read low): 0.908 (active) | normalized growth (S. cerevisiae deletion strains, locus YOR080W, strain dia2, active compounds read low): 0.909 (active) | normalized growth (S. cerevisiae deletion strains, locus YOR083W, strain WHI5, active compounds read low): 0.877 (active) | normalized growth (S. cerevisiae deletion strains, locus YOR106W, strain vam3, active compounds read low): 0.908 | normalized growth (S. cerevisiae deletion strains, locus YOR136W, strain idh2, active compounds read low): 0.973 | normalized growth (S. cerevisiae deletion strains, locus YOR144C, strain elg1, active compounds read low): 0.907 (active) | normalized growth (S. cerevisiae deletion strains, locus YOR184W, strain ser1, active compounds read low): 0.624 (active) | normalized growth (S. cerevisiae deletion strains, locus YOR231W, strain MKK1, active compounds read low): 0.897 | normalized growth (S. cerevisiae deletion strains, locus YOR265W, strain rbl2, active compounds read low): 0.906 (active) | normalized growth (S. cerevisiae deletion strains, locus YOR270C, strain vph1, active compounds read low): 0.639 (active) | normalized growth (S. cerevisiae deletion strains, locus YOR290C, strain snf2, active compounds read low): 0.828 (active) | normalized growth (S. cerevisiae deletion strains, locus YOR316C, strain cot1, active compounds read low): 0.912 (active) | normalized growth (S. cerevisiae deletion strains, locus YPL051W, strain arl3, active compounds read low): 0.865 (active) | normalized growth (S. cerevisiae deletion strains, locus YPL055C, strain LGE1, active compounds read low): 0.923 | normalized growth (S. cerevisiae deletion strains, locus YPL078C, strain atp4, active compounds read low): 0.863 (active) | normalized growth (S. cerevisiae deletion strains, locus YPL106C, strain sse1, active compounds read low): 0.886 | normalized growth (S. cerevisiae deletion strains, locus YPL240C, strain hsp82, active compounds read low): 0.919 (active) | normalized growth (S. cerevisiae deletion strains, locus YPL241C, strain CIN2, active compounds read low): 0.945 | normalized growth (S. cerevisiae deletion strains, locus YPL256C, strain CLN2, active compounds read low): 0.898 | normalized growth (S. cerevisiae deletion strains, locus YPR119W, strain clb2, active compounds read low): 0.914 (active) | normalized growth (S. cerevisiae deletion strains, locus YPR141C, strain kar3, active compounds read low): 0.897 (active) | normalized growth (S. cerevisiae deletion strains, locus YPR163C, strain tif3, active compounds read low): 0.866 (active) | normalized growth (S. cerevisiae deletion strains, locus YPR167C, strain met16, active compounds read low): 0.887 (active) | normalized growth (S. cerevisiae deletion strains, strain wtn01, active compounds read low): 0.854 (active) | normalized growth (S. cerevisiae strains, strain wild type, active compounds read low): 0.93
